Results: ChEMBL document CHEMBL1961873, “Compounds: GSK PKIS; Assays: Nanosyn kinase panel” (2012)

Columns and labels:
[1] = biological target: Ribosomal protein S6 kinase alpha-6 (Homo sapiens) (UniProt Q9UK32); settings: at 1 µM;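 note: each value is a mean inhibition of RSK4 from a GSK PKIS panel screen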
[2] = biological target: T1, Serine/threonine-protein kinase Sgk1 (Homo sapiens) (UniProt O00141); settings: at 0.1 µM
T1 sequence (whole entry): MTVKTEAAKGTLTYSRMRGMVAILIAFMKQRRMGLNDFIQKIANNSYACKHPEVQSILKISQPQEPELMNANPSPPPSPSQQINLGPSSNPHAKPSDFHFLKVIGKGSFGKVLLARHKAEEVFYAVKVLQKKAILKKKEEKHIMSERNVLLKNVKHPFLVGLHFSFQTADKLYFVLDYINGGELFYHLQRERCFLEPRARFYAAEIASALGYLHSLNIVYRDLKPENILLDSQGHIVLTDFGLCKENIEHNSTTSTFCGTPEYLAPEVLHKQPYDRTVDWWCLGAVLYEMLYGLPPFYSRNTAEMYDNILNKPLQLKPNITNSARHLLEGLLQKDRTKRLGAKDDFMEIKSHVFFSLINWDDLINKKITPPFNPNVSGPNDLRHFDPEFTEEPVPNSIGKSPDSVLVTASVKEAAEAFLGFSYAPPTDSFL

[3] = biological target: T1, Serine/threonine-protein kinase Sgk1 (Homo sapiens); settings: at 1 µM
[4] = biological target: T2, Serine/threonine-protein kinase Sgk2 (Homo sapiens) (UniProt Q9HBY8); settings: at 0.1 µM
T2 sequence (whole entry): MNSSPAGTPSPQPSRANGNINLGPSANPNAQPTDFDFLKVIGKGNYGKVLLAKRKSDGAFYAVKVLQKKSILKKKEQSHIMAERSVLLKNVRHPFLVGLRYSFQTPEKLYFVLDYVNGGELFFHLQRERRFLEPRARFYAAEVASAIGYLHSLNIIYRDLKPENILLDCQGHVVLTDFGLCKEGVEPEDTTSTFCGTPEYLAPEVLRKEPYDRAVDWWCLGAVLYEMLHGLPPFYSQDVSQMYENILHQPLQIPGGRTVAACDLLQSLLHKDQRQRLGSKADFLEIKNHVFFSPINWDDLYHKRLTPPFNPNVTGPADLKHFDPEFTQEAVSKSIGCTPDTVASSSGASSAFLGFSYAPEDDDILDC

[5] = biological target: T2, Serine/threonine-protein kinase Sgk2 (Homo sapiens); settings: at 1 µM
[6] = biological target: T3, Serine/threonine-protein kinase Sgk3 (Homo sapiens) (UniProt Q96BR1); settings: at 0.1 µM
T3 sequence (whole entry): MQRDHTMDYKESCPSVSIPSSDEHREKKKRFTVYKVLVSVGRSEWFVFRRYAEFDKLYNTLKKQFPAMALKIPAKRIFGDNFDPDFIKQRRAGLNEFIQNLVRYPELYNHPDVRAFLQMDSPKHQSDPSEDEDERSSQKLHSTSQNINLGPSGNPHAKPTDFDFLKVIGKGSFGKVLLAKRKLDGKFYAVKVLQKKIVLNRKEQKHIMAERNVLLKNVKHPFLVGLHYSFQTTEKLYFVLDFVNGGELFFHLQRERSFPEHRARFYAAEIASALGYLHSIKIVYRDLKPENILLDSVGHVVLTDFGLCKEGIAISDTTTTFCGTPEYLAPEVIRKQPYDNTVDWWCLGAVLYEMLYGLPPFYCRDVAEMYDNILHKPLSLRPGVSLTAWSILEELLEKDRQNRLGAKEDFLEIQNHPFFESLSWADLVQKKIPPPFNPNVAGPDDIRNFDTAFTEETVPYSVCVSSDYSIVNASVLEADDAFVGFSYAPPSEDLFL

[7] = biological target: T3, Serine/threonine-protein kinase Sgk3 (Homo sapiens); settings: at 1 µM
[8] = biological target: 5'-AMP-activated protein kinase catalytic subunit alpha-1 (Homo sapiens) (UniProt Q13131); settings: at 0.1 µM
5'-AMP-activated protein kinase catalytic subunit alpha-1 (Homo sapiens), sequence (Q13131 whole entry, looked up): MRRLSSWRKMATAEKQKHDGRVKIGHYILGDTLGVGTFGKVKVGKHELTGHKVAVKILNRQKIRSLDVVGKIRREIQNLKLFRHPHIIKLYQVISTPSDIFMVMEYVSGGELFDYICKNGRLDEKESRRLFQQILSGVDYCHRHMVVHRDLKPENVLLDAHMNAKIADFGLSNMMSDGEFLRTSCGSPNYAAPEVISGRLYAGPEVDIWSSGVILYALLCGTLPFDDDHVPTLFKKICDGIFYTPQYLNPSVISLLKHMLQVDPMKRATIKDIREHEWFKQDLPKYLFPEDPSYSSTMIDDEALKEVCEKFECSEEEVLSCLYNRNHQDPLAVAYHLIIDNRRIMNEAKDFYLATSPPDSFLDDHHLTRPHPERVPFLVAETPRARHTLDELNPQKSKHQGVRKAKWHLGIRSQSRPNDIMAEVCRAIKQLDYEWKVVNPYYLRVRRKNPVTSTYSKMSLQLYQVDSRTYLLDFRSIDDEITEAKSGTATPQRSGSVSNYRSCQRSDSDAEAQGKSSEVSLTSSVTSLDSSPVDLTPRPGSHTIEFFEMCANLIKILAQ

[9] = biological target: 5'-AMP-activated protein kinase catalytic subunit alpha-1 (Homo sapiens) (UniProt Q13131); settings: at 1 µM
[10] = biological target: 5'-AMP-activated protein kinase catalytic subunit alpha-2 (Homo sapiens) (UniProt P54646); settings: at 0.1 µM
5'-AMP-activated protein kinase catalytic subunit alpha-2 (Homo sapiens), sequence (P54646 whole entry, looked up): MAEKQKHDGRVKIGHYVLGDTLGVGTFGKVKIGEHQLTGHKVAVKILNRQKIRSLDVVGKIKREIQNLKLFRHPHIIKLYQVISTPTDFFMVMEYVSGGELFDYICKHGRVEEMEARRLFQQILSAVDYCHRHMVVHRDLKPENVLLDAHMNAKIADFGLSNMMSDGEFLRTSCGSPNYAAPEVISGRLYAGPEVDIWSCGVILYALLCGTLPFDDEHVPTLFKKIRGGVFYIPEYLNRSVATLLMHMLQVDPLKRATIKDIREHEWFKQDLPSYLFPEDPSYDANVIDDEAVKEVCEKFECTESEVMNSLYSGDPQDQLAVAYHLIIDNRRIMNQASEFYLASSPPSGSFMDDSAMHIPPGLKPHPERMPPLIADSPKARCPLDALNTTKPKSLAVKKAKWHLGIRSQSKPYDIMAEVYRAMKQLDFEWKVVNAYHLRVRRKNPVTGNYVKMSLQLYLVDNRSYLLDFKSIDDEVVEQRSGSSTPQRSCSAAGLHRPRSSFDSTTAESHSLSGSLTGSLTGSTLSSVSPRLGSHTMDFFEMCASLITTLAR

[11] = biological target: 5'-AMP-activated protein kinase catalytic subunit alpha-2 (Homo sapiens) (UniProt P54646); settings: at 1 µM
[12] = biological target: T4, NUAK family SNF1-like kinase 1 (Homo sapiens) (UniProt O60285); settings: at 0.1 µM
T4 sequence (whole entry): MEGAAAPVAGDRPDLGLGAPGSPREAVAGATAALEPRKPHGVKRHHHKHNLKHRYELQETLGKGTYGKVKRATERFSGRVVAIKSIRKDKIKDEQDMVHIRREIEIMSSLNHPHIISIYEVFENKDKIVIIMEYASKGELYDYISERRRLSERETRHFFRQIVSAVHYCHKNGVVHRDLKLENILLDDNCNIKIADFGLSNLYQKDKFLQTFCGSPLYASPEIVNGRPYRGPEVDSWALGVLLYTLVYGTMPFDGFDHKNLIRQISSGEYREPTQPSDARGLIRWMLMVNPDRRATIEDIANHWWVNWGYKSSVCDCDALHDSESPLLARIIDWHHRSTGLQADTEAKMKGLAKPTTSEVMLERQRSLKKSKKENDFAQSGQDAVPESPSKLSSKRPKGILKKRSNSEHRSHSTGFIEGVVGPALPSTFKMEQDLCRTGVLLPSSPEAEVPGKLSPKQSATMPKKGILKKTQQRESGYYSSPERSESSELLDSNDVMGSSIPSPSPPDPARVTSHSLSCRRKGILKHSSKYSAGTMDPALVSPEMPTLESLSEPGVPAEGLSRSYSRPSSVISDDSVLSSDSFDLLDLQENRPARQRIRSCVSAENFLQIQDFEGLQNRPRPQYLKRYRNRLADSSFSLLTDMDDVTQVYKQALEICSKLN

[13] = biological target: T4, NUAK family SNF1-like kinase 1 (Homo sapiens); settings: at 1 µM
[14] = biological target: T5, Serine/threonine-protein kinase BRSK1 (Homo sapiens) (UniProt Q8TDC3); settings: at 0.1 µM
T5 sequence (whole entry): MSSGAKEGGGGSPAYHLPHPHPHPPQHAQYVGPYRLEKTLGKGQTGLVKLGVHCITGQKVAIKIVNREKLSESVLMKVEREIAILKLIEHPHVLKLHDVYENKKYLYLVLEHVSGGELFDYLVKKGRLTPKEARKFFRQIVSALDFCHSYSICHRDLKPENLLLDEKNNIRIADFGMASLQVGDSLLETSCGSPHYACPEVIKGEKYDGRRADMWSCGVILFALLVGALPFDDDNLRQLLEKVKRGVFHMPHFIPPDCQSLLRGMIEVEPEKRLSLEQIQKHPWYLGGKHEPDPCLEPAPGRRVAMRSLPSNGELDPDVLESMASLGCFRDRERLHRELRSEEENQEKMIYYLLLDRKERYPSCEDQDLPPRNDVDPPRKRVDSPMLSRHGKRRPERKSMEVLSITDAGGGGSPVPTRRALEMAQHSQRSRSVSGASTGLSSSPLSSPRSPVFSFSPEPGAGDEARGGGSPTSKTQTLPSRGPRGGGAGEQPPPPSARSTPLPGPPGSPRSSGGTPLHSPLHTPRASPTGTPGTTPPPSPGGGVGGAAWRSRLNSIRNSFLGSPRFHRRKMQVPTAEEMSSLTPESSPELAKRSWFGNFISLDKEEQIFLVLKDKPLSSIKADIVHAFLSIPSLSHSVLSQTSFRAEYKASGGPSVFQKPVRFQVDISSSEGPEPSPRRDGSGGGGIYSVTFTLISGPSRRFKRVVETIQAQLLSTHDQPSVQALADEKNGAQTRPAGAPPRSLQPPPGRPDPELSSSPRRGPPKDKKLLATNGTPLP

[15] = biological target: T5, Serine/threonine-protein kinase BRSK1 (Homo sapiens); settings: at 1 µM
[16] = biological target: T6, Serine/threonine-protein kinase BRSK2 (Homo sapiens) (UniProt Q8IWQ3); settings: at 0.1 µM
T6 sequence (whole entry): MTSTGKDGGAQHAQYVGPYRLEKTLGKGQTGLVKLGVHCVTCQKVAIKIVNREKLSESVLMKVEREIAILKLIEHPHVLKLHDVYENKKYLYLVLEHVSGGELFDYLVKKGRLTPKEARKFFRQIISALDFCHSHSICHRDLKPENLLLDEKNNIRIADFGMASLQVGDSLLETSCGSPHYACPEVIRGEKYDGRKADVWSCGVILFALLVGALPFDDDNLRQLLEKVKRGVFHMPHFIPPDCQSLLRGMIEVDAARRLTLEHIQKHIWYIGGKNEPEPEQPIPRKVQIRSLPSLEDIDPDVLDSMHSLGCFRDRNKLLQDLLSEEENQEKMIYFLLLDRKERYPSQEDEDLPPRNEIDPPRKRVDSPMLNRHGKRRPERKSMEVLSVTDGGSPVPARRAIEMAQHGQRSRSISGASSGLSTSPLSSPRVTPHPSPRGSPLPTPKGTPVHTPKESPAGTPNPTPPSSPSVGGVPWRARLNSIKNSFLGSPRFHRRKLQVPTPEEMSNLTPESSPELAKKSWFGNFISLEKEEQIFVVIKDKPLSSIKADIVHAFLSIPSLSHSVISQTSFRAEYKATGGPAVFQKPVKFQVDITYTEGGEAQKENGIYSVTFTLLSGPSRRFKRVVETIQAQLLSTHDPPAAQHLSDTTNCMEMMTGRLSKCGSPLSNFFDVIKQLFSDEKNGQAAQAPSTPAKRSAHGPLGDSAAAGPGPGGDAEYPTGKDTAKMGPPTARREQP

[17] = biological target: T6, Serine/threonine-protein kinase BRSK2 (Homo sapiens); settings: at 1 µM
[18] = biological target: Calcium/calmodulin-dependent protein kinase type 1D (Homo sapiens) (UniProt Q8IU85); settings: at 0.1 µM
Calcium/calmodulin-dependent protein kinase type 1D (Homo sapiens), sequence (Q8IU85 whole entry, looked up): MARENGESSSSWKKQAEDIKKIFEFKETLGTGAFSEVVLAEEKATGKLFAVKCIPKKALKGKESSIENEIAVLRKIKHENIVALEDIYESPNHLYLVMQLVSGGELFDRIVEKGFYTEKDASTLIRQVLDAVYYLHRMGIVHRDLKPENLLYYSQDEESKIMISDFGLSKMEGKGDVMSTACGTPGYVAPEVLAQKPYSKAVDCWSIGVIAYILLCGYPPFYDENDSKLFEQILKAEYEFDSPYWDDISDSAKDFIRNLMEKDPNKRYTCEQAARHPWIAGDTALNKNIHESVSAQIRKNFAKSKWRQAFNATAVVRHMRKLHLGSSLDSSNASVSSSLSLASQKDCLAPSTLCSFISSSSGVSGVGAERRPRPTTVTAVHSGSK

[19] = biological target: Calcium/calmodulin-dependent protein kinase type 1D (Homo sapiens) (UniProt Q8IU85); settings: at 1 µM
[20] = biological target: Calcium/calmodulin-dependent protein kinase type II subunit alpha (Homo sapiens) (UniProt Q9UQM7); settings: at 0.1 µM;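 note: reported values are averages (mean inhibition of CAMK2A)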
Calcium/calmodulin-dependent protein kinase type II subunit alpha (Homo sapiens), sequence (Q9UQM7 whole entry): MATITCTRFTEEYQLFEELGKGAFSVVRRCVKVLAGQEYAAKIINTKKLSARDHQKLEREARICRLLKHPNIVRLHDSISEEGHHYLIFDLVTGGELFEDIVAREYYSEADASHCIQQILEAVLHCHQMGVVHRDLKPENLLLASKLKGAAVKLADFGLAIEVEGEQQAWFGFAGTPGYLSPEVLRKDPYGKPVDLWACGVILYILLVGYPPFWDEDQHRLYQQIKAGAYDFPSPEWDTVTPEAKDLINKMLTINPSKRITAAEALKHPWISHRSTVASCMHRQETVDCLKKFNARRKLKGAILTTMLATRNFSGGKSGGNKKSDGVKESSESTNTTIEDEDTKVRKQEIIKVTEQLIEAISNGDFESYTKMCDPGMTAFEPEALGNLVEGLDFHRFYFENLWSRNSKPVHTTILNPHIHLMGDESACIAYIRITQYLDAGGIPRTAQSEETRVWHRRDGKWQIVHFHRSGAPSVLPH

Ribosomal protein S6 kinase alpha-6 (Homo sapiens), sequence (Q9UK32 whole entry): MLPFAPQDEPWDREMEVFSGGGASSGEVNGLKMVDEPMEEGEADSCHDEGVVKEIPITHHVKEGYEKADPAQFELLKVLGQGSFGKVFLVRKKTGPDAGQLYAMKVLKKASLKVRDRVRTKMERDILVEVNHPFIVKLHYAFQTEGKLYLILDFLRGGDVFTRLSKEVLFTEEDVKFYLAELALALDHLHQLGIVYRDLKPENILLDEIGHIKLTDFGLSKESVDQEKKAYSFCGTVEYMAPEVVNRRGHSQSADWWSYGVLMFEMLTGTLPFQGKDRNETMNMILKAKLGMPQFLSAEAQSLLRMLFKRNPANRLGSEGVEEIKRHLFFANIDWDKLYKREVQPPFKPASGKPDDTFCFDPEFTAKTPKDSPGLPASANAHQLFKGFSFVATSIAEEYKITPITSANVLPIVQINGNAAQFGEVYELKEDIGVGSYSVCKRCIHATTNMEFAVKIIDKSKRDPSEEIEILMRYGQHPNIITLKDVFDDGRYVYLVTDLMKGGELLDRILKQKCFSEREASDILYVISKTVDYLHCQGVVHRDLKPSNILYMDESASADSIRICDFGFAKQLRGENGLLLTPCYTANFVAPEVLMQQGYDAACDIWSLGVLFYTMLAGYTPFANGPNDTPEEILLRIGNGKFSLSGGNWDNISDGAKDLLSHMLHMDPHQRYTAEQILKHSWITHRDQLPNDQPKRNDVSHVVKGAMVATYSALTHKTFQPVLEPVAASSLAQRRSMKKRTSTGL

Row | Structure (SMILES) | inhibition [1] | inhibition [2] | inhibition [3] | inhibition [4] | inhibition [5] | inhibition [6] | inhibition [7] | inhibition [8] | inhibition [9] | inhibition [10] | inhibition [11] | inhibition [12] | inhibition [13] | inhibition [14] | inhibition [15] | inhibition [16] | inhibition [17] | inhibition [18] | inhibition [19] | inhibition [20]
1 | CN(C)CCCNc1nccc(-c2c(-c3ccc(F)cc3)nn3cc(C(F)(F)F)ccc23)n1 | 2.42% | 1.95% | 2.09% | 2.67% | 1.75% | 1.92% | 0.78% | 1.32% | 1.37% | 0.22% | 2.79% | -1.31% | 7.22% | 1.29% | 4.81% | 0.82% | 4.17% | 1.56% | 1.39% | 3.05%
2 | c1ccc(Oc2ccc(Nc3ncc(-c4ccccc4)o3)cc2)cc1 | 0.25% | 2.19% | 2.9% | 6.17% | 2.79% | 3.61% | 3.17% | 0.33% | 3.46% | 1.31% | 2.49% | -0.75% | 5.38% | -0.66% | 0.76% | 0% | 1.39% | 0.01% | 0.14% | -0.24%
3 | COc1cc2ncn(-c3cc(OCCc4ccccc4)c(C(N)=O)s3)c2cc1OC | 2.25% | 0.21% | 3.41% | -0.42% | -1.95% | 2.58% | 2.59% | 2.79% | 4.42% | 1.45% | 1.32% | 1.92% | 9.13% | 41.5% | 76.9% | 58.3% | 80.3% | 0.21% | 1.85% | 1.3%
4 | CNC(=O)c1cncc(/C=C/c2c(C)cccc2C)c1 | 0.69% | 0.67% | 2.02% | 5.07% | -3.14% | -1.1% | 0.16% | -0.07% | 0.48% | -4.03% | 0.33% | 2.16% | 2.93% | 1.29% | 5.17% | 0.83% | 5.16% | 1.13% | 0.73% | 2.12%
5 | CN(C)c1ccc2c(c1)/C(=C/Nc1ccc(S(N)(=O)=O)cc1)C(=O)N2 | 20.9% | 2.27% | 5.38% | 0.91% | -1.11% | 1.07% | -1.85% | 10.2% | 44.5% | 7.02% | 26.8% | 39.5% | 55.6% | 11.3% | 42.7% | 18.5% | 54.2% | 0.43% | 4.29% | 3.79%
6 | Cc1ccc(C(=O)NC(C)C)cc1-c1ccc(C(=O)NCC2CC2)cc1 | 0.59% | 0.01% | -0.09% | -3.55% | -7.09% | -5.05% | -2.17% | -1.19% | -1.42% | -0.98% | -5.48% | 3.9% | 3.92% | 1.12% | -1.28% | 0.51% | 1.61% | -1.04% | 0.57% | -4.62%
7 | NC(=O)c1cc(-c2ccncc2)cc(-c2ccccc2)c1N | 2.63% | 4.37% | 2.48% | 4.36% | 3.52% | 2.61% | 5.81% | 3.6% | 2.86% | 4.45% | 4.03% | 0.7% | 1.68% | 2.46% | 4.23% | 1.64% | 2.72% | 0.15% | 1.27% | 2.51%
